Several values for one entry are separate records, joined by “and”; a condition that tells them apart may be missing. Identical values can stand only once. Records with an inconclusive call do not appear. Entries that show only a call come without a potency. Some structures have more than one record in an assay (separate samples or runs), and their calls can disagree. Activity calls are given as the source filed them. Unless noted, the call rests on the fitted dose curve; in most records, active means well fitted curve in the direction sought with a large enough effect in the repeat runs; inconclusive means weak or mixed curves; inactive means no such curve, though single readings can be large; an effect the other way counts as inactive or inconclusive.
What was measured:
[1] = qHTS assay to identify small molecule agonists of the vitamin D receptor (VDR) signaling pathway - cell viability counter screen (AID 743224); further: nearly all actives have a fitted effect of over 50% in size; further: potency means the concentration at half of the fitted maximal effect
Summary of the method: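 Viability is measured in the same wells as the VDR-bla reporter assay: after 16 h compound treatment and 2 h substrate loading, CellTiter-Glo is added and luminescence read 30 min later.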

[2] = qHTS assay to identify small molecule antagonists of the vitamin D receptor (VDR) signaling pathway - cell viability counter screen (AID 743225); further: nearly all actives have a fitted effect of over 50% in size; further: potency means the concentration at half of the fitted maximal effect
Summary of the method: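 Cells (VDR-UAS-bla HEK 293T) are plated, rested 4 h at 37C, dosed with compound and 3 nM final 1-alpha,25-dihydroxy vitamin D3, and incubated 16 h. Viability is taken from CellTiter-Glo luminescence in the reporter wells.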

[3] = qHTS assay to identify small molecule agonists of the NFkB signaling pathway (AID 1159509; active means well fitted curve in the direction sought with a large enough effect in the signal ratio in the repeat runs, not every such curve was filed as active; the % refers to the signal ratio; further: series mostly up to about 61 µM)
Summary of the method: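 NFkB-bla ME-180 cells with a beta-lactamase reporter under an NF-kB response element were plated overnight, treated with compounds in DMSO for 5 hr at 37 C, then loaded with FRET substrate for 1.5 hr at room temperature.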

[4] = qHTS assay to identify small molecule agonists of the NFkB signaling pathway - cell viability counter screen (AID 1159515; calls by dose curve; further: nearly all actives have a fitted effect of over 55% in size; further: potency means the concentration at half of the fitted maximal effect)
Summary of the method: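 Multiplexed viability readout: after the 5 hr compound exposure and 1.5 hr FRET substrate step, CellTiter-Glo reagent went into the same NFkB-bla ME-180 wells; ATP luminescence was measured after 30 min at room temperature.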

[5] = qHTS assay to identify small molecule agonists of the endoplasmic reticulum stress response signaling pathway (AID 1159516; active means well fitted activation curve with a large enough effect in the signal ratio in the repeat runs, not every such curve was filed as active; the % refers to the signal ratio)
Summary of the method: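 Tox21 10K library screened in quantitative HTS format on ESRE-bla HeLa cells, a beta-lactamase reporter under ER stress response element control; 5 hr treatment, FRET read.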

[6] = qHTS assay to identify small molecule agonists of the endoplasmic reticulum stress response signaling pathway - cell viability counter screen (AID 1159517; calls by dose curve; further: nearly all actives have a fitted effect of over 50% in size; further: potency means the concentration at half of the fitted maximal effect)
Summary of the method: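 Cells, HeLa ESRE-bla; density, 1,500/well; dosing, 5 hr at 37 C, 5% CO2; readout, CellTiter-Glo luminescence after 30 min RT.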

[7] = qHTS assay to identify small molecule antagonists of the retinoid-related orphan receptor gamma (ROR-gamma) signaling pathway - cell viability counter screen (AID 1159520); further: nearly all actives have a fitted effect of over 50% in size; further: potency means the concentration at half of the fitted maximal effect
Summary of the method: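 Cytotoxicity was read from cellular ATP (CellTiter-Glo luminescence) after 16 hr at 37 C with 1 uM doxycycline induction. The inducer was added 2 hr after compound transfer to Tet-on ROR gamma CHO cells.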

[8] = molecular target: Nuclear receptor ROR-gamma (Homo sapiens) (UniProt P51449); assay: qHTS assay to identify small molecule antagonists of the retinoid-related orphan receptor gamma (ROR-gamma) signaling pathway (AID 1159521; further: nearly all actives have a fitted effect of over 50% in size; further: potency means the concentration at half of the fitted maximal effect)
Summary of the method: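 RORγ antagonism is scored from reduced reporter luminescence in Tet-on CHO cells. Induction used 1 uM final doxycycline hyclate for 16 h at 37 C, following a 2 h compound exposure.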

[9] = qHTS assay to identify small molecule agonists of the AP-1 signaling pathway - cell viability counter screen (AID 1159525; calls by dose curve; further: nearly all actives have a fitted effect of over 55% in size)
Summary of the method: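 Luminescent ATP readout (Cell Titer Glo, 30 min RT), normalised to DMSO and tetra n-octyl ammonium bromide controls. Cells were ME-180 AP-1-bla in 0.5% dialyzed FBS Opti-MEM, with a 5 h, 37 °C compound exposure.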

[10] = qHTS assay to identify small molecule agonists of the AP-1 signaling pathway (AID 1159526; calls by dose curve)

SMILES | Potency [1] | Potency [2] | outcome [3] | Potency [4] | outcome [5] | Potency [6] | Potency [7] | Potency [8] | Potency [9] | outcome [10]
c1nc[nH]n1 | inactive | inactive | inactive | inactive | inactive | inactive | inactive | inactive | inactive | inactive
CNC(=O)N(C)c1nnc(C(C)(C)C)s1 | inactive | inactive | inactive | inactive | inactive | inactive | inactive | inactive | – | inactive
Oc1cc(Cl)ccc1Oc1ccc(Cl)cc1Cl | 20 µM (active) | 7.08 µM (active) and 23.9 µM (active) | inactive | 22.4 µM (active) and inactive | inactive | 20 µM (active) | 31.4 µM (active) and 29.8 µM (active) | 15.7 µM (active) and 23.7 µM (active) | – | –
CC(C)c1ccc(CO)cc1 | inactive | inactive | inactive | inactive | inactive | inactive | inactive | inactive | inactive | inactive
C=CCN(CC=C)C(=O)C(Cl)Cl | inactive | inactive | inactive | inactive | inactive | inactive | inactive | inactive | inactive | inactive
O=[N+]([O-])c1c(Cl)c(Cl)c(Cl)c(Cl)c1Cl | inactive | inactive | inactive | inactive | inactive | inactive | inactive | inactive | – | inactive
CC(C)(OOC(C)(C)c1ccccc1)c1ccccc1 | – | inactive | inactive | inactive | inactive | inactive | inactive | inactive | inactive | inactive
CCCCC(CC)COC(=O)c1ccc(C(=O)OCC(CC)CCCC)c(C(=O)OCC(CC)CCCC)c1 (configuration not stated) | inactive | inactive | inactive | inactive | inactive | inactive | inactive | inactive | – | inactive
O=P(O)(O)CCCl | inactive | inactive | inactive | inactive | inactive | inactive | inactive | inactive | – | inactive
C=CCc1ccc2c(c1)OCO2 | inactive | inactive | inactive | inactive | inactive | inactive | inactive | inactive | – | inactive
c1ccc(-c2cccc(-c3ccccc3)c2)cc1 | inactive | inactive | inactive | inactive | inactive | inactive | inactive | inactive | – | inactive
C=C(C)[C@H]1Cc2c(ccc3c2O[C@@H]2COc4cc(OC)c(OC)cc4[C@@H]2C3=O)O1 | – | inactive | inactive | inactive | inactive | inactive | inactive | 34.8 nM (active) and 770 nM (active) and 10.6 nM (active) | – | inactive
CCOC(=S)S | 24.5 µM (active) and 20.7 µM (active) | inactive | inactive | inactive | inactive | inactive | – | 13.7 µM (active) and 16.3 µM (active) | – | inactive
CCCCN(CCCC)N=O | inactive | inactive | inactive | inactive | inactive | inactive | inactive | inactive | – | inactive
CCN(N=O)C(N)=O | inactive | inactive | inactive | inactive | inactive | inactive | inactive | inactive | inactive | inactive
O=C(O)C(F)(F)C(F)(F)C(F)(F)C(F)(F)C(F)(F)C(F)(F)C(F)(F)F | inactive | – | inactive | inactive | inactive | inactive | inactive | inactive | inactive | inactive
O=S(=O)(Oc1ccc(Cl)cc1)c1ccc(Cl)cc1 | inactive | inactive | inactive | inactive | inactive | inactive | inactive | inactive | – | inactive
c1ccc(NNc2ccccc2)cc1 | inactive | inactive | inactive | inactive | inactive | inactive | inactive | inactive | inactive | inactive
N[C@@H](Cc1ccc(N(CCCl)CCCl)cc1)C(=O)O | inactive | inactive | inactive | inactive | inactive | inactive | 16.8 µM (active) | 11.7 µM (active) and 13.3 µM (active) | inactive | inactive
Oc1cc(Cl)ccc1Cl | inactive | inactive | inactive | inactive | inactive | inactive | inactive | inactive | inactive | inactive
C=CCc1ccc(OC)cc1 | inactive | inactive | inactive | inactive | inactive | inactive | inactive | inactive | inactive | inactive
N#CC(Br)Br | inactive | inactive | inactive | inactive | inactive | inactive | inactive | inactive | inactive | inactive
O=[N+]([O-])c1cccc2ccccc12 | inactive | inactive | inactive | inactive | inactive | inactive | inactive | inactive | – | inactive
CC(C)C(=O)OCC(C)(C)C(OC(=O)C(C)C)C(C)C (configuration not stated) | inactive | inactive | inactive | inactive | inactive | inactive | inactive | inactive | inactive | inactive
Nn1cnnc1 | inactive | inactive | inactive | inactive | inactive | inactive | inactive | inactive | inactive | inactive

SMILES | Potency [1] | Potency [2] | outcome [3] | Potency [4] | outcome [5] | Potency [6] | Potency [7] | Potency [8] | Potency [9] | outcome [10]
CCC(C)c1cc([N+](=O)[O-])cc([N+](=O)[O-])c1O (configuration not stated) | inactive | inactive | inactive | inactive | inactive | inactive | inactive | inactive and 7.7 µM (active) | – | inactive
C#CCOS(=O)OC1CCCCC1Oc1ccc(C(C)(C)C)cc1 (configuration not stated) | 6.92 µM (active) | 38.9 µM (active) | inactive | inactive | inactive | inactive | 30.7 µM (active) and 54.5 µM (active) | 1.94 µM (active) and 3.86 µM (active) | inactive | –
NC(=S)Nc1ccccc1 | inactive | inactive | inactive | inactive | inactive | inactive | inactive | 31.1 µM (active) and inactive | inactive | inactive
CC1(C)C(C=C(Cl)Cl)C1C(=O)OC(C#N)c1cccc(Oc2ccccc2)c1 (configuration not stated) | inactive | inactive | inactive | inactive | inactive | inactive | inactive | inactive | – | inactive
N#CCCCl | inactive | inactive | inactive | inactive | inactive | inactive | inactive | inactive | inactive | inactive
Clc1nc(Cl)nc(Cl)n1 | inactive | inactive | inactive | inactive | inactive | inactive | inactive | inactive | inactive | inactive
CCCCNC(=O)n1c(NC(=O)OC)nc2ccccc21 | inactive | inactive | inactive | inactive | inactive | inactive | inactive | inactive | – | inactive
O=C(CCl)c1ccccc1 | inactive | inactive | inactive | inactive | inactive | inactive | inactive and 61.1 µM (active) | inactive and 54.5 µM (active) | inactive | inactive
c1ccc(N=Nc2ccccc2)cc1 | inactive | inactive | inactive | inactive | inactive | inactive | inactive | inactive | inactive | inactive
Brc1ccc(Oc2cc(Br)c(Br)cc2Br)c(Br)c1 | inactive | inactive | inactive | inactive | inactive | inactive | inactive | inactive | inactive | inactive
C=C(C)C(=O)OCC1CO1 (configuration not stated) | inactive | inactive | inactive | inactive | inactive | inactive | inactive | inactive | – | inactive
CCC(=O)O[C@H]1CC[C@H]2[C@@H]3CCC4=CC(=O)CC[C@]4(C)[C@H]3CC[C@]12C | 12.3 µM (active) and inactive | 43.6 µM (active) and inactive | inactive | inactive | inactive | 54.9 µM (active) and 21.3 µM (active) | inactive | 48.6 µM (active) and inactive | – | inactive
OCC(O)CO | inactive | inactive | inactive | inactive | inactive | inactive | inactive | inactive | inactive | inactive
CN(C)c1ccc(C(=O)c2ccc(N(C)C)cc2)cc1 | inactive | inactive | inactive | inactive | inactive | – | inactive | inactive | inactive | inactive
COP(=O)(OC)OC | inactive | inactive | inactive | – | inactive | inactive | inactive | inactive | inactive | inactive
c1ccc(P(c2ccccc2)c2ccccc2)cc1 | inactive | inactive | inactive | inactive | – | – | inactive | inactive | inactive | inactive
Nc1cccnc1 | inactive | inactive | inactive | inactive | inactive | – | inactive | inactive | inactive | inactive
CCN(CC)C(=O)/C(Cl)=C(\C)OP(=O)(OC)OC | inactive | inactive | inactive | inactive | inactive | – | inactive | inactive | inactive | inactive
O=C(O)CC[N+](=O)[O-] | inactive | inactive | inactive | inactive | inactive | – | inactive | inactive | – | inactive
Nc1ccc(Cl)c(Cl)c1 | inactive | inactive | inactive | inactive | inactive | – | inactive | inactive | inactive | inactive
CC(C)(c1cc(Cl)c(O)c(Cl)c1)c1cc(Cl)c(O)c(Cl)c1 | inactive | inactive | inactive | inactive | inactive | – | inactive | inactive | inactive | –
CCC(C)(C)c1ccc(O)cc1 | inactive | inactive | inactive | inactive | inactive | – | inactive | inactive | – | inactive
CCC(C)c1ccc(O)cc1 (configuration not stated) | inactive | inactive | inactive | – | inactive | inactive | inactive | inactive | inactive | inactive
CCOCN(C(=O)CCl)c1c(C)cccc1CC | inactive | inactive | inactive | inactive | – | inactive | inactive | 45.9 µM (active) and 27.3 µM (active) | inactive | inactive

From PubChem BioAssay (Tox21)
